The source of these data is PubChem BioAssay AID623868 (Vanderbilt High Throughput Screening Facility, 2012).

The whole screen tested about 2,100 compounds, of which about 760 (36%) were called active.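 The calls were made as follows: active = thallium-flux fluorescence traces judged by eye to show enhanced or reduced glutamate response, manual score 1 or -1, so both directions (some results past the limit were not filed as active); inactive = the rest, including fluorescent or raised-baseline compounds.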 The list is a sample of the results.

The nature of the assay: non-GIRK thallium flux modulation in mGlu8 cells, confirmation, counter-screen for GIRK activator project, cell-based, HEK-293 rmGlu8, no GIRK (AID 623868).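 Also: extra codes mark interference with 3 for fluorescent and 4 for baseline rise.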 The conditions noted are these: thallium flux fluorescence, at 10 µM, actives lie on both sides, codes: 1 enhancer, -1 blocker, 0 none, thallium stimulus containing EC20 glutamate. Background: A counterscreen serves to expose hits that act by an unwanted route or on another target.
`CCc1cc(-c2n[nH]c(C)c2-c2nc3ccccc3n2C)c(O)c(CN2CCN(C)CC2)c1O`: the manual score is 0 (inactive).

Regarding `N#C/C(=C\c1ccc(N2CCOCC2)o1)c1nc2ccccc2[nH]1`, the manual score is 3 (inactive).

Take `CNC(=S)SCCOc1ccc(C)cc1`: the manual score is 3 (inactive).

As to `CC1CCCN(Cc2cccc(Oc3ccccc3)c2)C1` (stereo unspecified), the manual score was 0 (inactive).

Take `CC1=NN(/C(=N\c2nnc(C)s2)Nc2ccccc2)[C@H](c2cccc3ccccc23)S1`: the manual score was 1.5 (inactive).

Turning to `O=C(/C=C/c1ccccc1)C1C(=O)c2ccccc2C1=O`, the manual score was 1 (active).

As to `CC(/C=N/n1c(-c2ccccc2)n[nH]c1=S)=C\c1ccco1`, the manual score is 1 (active).

Regarding `CC1CCCCN1CC(=O)Nc1ccc(Oc2ccccc2)cc1` (stereo unspecified), the manual score was 0 (inactive).

Turning to `COc1cc(C(=S)N2CCCC2)cc(OC)c1OS(=O)(=O)c1ccc(NC(C)=O)cc1`, the manual score is -1 (active).

For `Cc1ccccc1N=Nc1ccc(O)c2ncccc12`, the manual score is 1 (active).

As to `COc1ccc(Nc2nnc(Cc3ccccc3)c(=O)[nH]2)c(OC)c1`, the manual score is 0 (inactive).

With `S=C(Nc1cccc(Cl)c1)Nc1cccc2cnccc12`, the manual score is 0 (inactive).

As to `CCc1cc2c(=O)n(CC)c(SC(C)C(=O)Nc3c(C)n(C)n(-c4ccccc4)c3=O)nc2s1` (stereo unspecified), the manual score was -1 (active).

Turning to `CCOC(=O)Cn1c(=O)oc2cc(S(=O)(=O)Nc3ccc(N(CC)CC)cc3C)ccc21`, the manual score is 0 (inactive).

For `O=C(/C=C/c1cccs1)NC(=S)NNC(=O)Cc1cccs1`, the manual score was 1 (active).

`Cc1ccc(NC(=O)c2ccc(COc3ccc4c(c3)CCC4)cc2)c(C)c1`: the manual score is 0 (inactive).

For the molecule `Cc1cc(N2CCN(c3ccccc3)CC2)nc(NCc2ccccc2)n1`, the manual score was 0 (inactive).

In the case of `CC12CC3CC(C)(C1)CC(C(=O)NC(=S)N1CCCCC1)(C3)C2`, the manual score is 1 (active).

`CCC(=O)N1c2ccc(C)cc2C2=NNC(=S)NC21O` (stereo unspecified): the manual score was 1 (active).

Take `CCN(CC)C(=S)SCC(=O)Nc1nc(=O)c2ccccc2s1`: the manual score is 1 (active).

For `O=C(N/N=C\c1cc(Br)c(Br)o1)c1cncc(Br)c1`, the manual score was 1 (active).

For the molecule `CCOc1ccc(N2C(=O)/C(=C/c3cc(OC)c(OC)c(OC)c3)N(CC(=O)OC)C2=S)cc1`, the manual score was 0 (inactive).

As to `CCOC(=O)c1c(C)oc2ccc(O)c(CN3CCCCC3)c12`, the manual score was 0 (inactive).

In the case of `CCOC(=O)Cc1csc(NC(=S)NC(=O)C(C)(C)C)n1`, the manual score is 1 (active).

On to `COc1cccc(CNc2nc3ccccc3n2CCN2CCCCC2)c1OC`, for which the manual score was 0 (inactive).

Regarding `CCCC(c1c(C)n(C)n(-c2ccccc2)c1=O)c1c(C)n(C)n(-c2ccccc2)c1=O`, the manual score was 0 (inactive).

Take `Cc1ccc2oc(-c3cccc(NC(=S)NC(=O)c4cccs4)c3)nc2c1`: the manual score is 1 (active).

With `Cc1ccc(Cl)cc1NC(=S)NCc1cccn1C`, the manual score is 0 (inactive).

Take `CCc1nnc(NC(=O)CSc2nnc(C3CCCCC3)n2-c2cccc(Cl)c2)s1`: the manual score was -0.5 (inactive).

`CC(C)(C)C1CCc2[nH]nc(C(=O)O)c2C1` (stereo unspecified): the manual score is -1 (active).

On to `CCCn1c(C)cc(/C=C(\C#N)C(=O)OCC(=O)Nc2cccc(OC)c2)c1C`, for which the manual score is 0 (inactive).

In the case of `COc1ccc(-c2cc(C(F)(F)F)c3c(n2)sc2c(O)cc(=O)[nH]c23)c(OC)c1`, the manual score was 0 (inactive).

On to `Cc1cccc(S(=O)(=O)Nc2cccc3c2C(=O)c2ccccc2-3)c1`, for which the manual score is 1 (active).

As for `CC(C)N(Cc1nc(-c2ccccc2)no1)C(=O)CSc1ccccc1`, the manual score was 0 (inactive).

With `CCOC(=O)c1c(NC(=S)NC)sc2c1CC(C)(C)SC2`, the manual score was 1 (active).

For the molecule `CCC(=O)n1nc(-c2cccnc2)nc1NCc1ccc(OC)cc1`, the manual score is -1 (active).

As to `Fc1cccc(C2NN=C(c3ccccc3)S2)c1` (stereo unspecified), the manual score is 1 (active).

On to `CCSc1ccccc1C(=O)Nc1cccnc1`, for which the manual score was 0 (inactive).

On to `O=C(NC(=S)N(Cc1ccccc1)Cc1ccccc1)c1ccccc1F`, for which the manual score is 1 (active).

Consider `O=C(Nc1ccc(SC(F)F)cc1)C12CCC(CC1)C2`, for which the manual score was 0 (inactive).

For `O=C(Nc1ccc(OCC(=O)N2CCC(Cc3ccccc3)CC2)cc1)c1ccco1`, the manual score is 0 (inactive).

For `CN(C)CCNC(=O)c1cc2c(s1)-c1ccccc1OC2`, the manual score is 0 (inactive).

Regarding `Cc1ccccc1CNC(=O)Nc1cccs1`, the manual score was 0 (inactive).

`O=C(c1ccccc1CCc1ccccc1)N1CCN(c2ccccn2)CC1`: the manual score is 0 (inactive).

For the molecule `N#CC1=C(N)Oc2n[nH]c(-c3cccs3)c2C1c1ccoc1` (stereo unspecified), the manual score was 0 (inactive).

As for `COc1ccc(N(CC(=O)NCCSc2ccccn2)S(C)(=O)=O)cc1Cl`, the manual score is 0 (inactive).

Turning to `C=CCCCCCCCCc1nc(=S)[nH][nH]1`, the manual score was 1 (active).

Consider `N#Cc1nc(Cc2ccccc2)oc1NCCc1ccccc1`, for which the manual score is 0 (inactive).

For `CCc1ccc2c(c1)c(N=NC1=NC(=O)CS1)c(O)n2C`, the manual score is 1 (active).

As to `N#CC(C#N)=C1C=C2C=C(N3CCCCCC3)CCC2CC1` (stereo unspecified), the manual score was 3 (inactive).

As to `Cc1ccc(OCC(=O)NNC(=O)C(C)Sc2ncnc3sc(C)c(C)c23)cc1` (stereo unspecified), the manual score was 1 (active).

Take `COc1ccc(/C=N/n2c(-c3cccs3)n[nH]c2=S)cc1`: the manual score is 1 (active).

`O=C(c1ccc2c(=O)n(C3CCCC3)c(=S)[nH]c2c1)N1CCc2ccccc21`: the manual score was 0 (inactive).

In the case of `CCOc1ccc(-c2nc(-c3ccc(OC)c(OC)c3)no2)cc1OCC`, the manual score was 0 (inactive).

For `N#CC1=C(N)SC(N)=C(C#N)C1c1c(Cl)cccc1Cl`, the manual score was -1 (active).

As to `Cc1cccc(NC(=O)NC(C)CCc2ccccc2)c1` (stereo unspecified), the manual score is 0 (inactive).

For `COc1ccc(NC(=O)CSc2nc3ccccc3c(=O)n2CCCN2CCCCC2)c(OC)c1`, the manual score was 0 (inactive).

Consider `COc1ccccc1N1CCN(C(=O)CCn2c(=O)[nH]c3ccsc3c2=O)CC1`, for which the manual score is 0 (inactive).

For the molecule `COc1ccc(CN(C)CC(=O)NC(=O)NCc2ccccc2)cc1OC`, the manual score is 0 (inactive).

On to `Cn1cccc1-c1nc2ccc(NC(=O)c3cccs3)cc2[nH]1`, for which the manual score is 0 (inactive).

With `Fc1cc(F)c2nc(Nc3nc4c(F)cccc4s3)sc2c1`, the manual score is 1 (active).

For `Cc1cc(=S)[nH]c2c(C)cccc12`, the manual score was 1 (active).

For `O=C(NC(=S)N1CCCCC1)C12CC3CC(CC(C3)C1)C2`, the manual score is 1 (active).

Turning to `Oc1[nH]c2ccccc2c1N=Nc1nc2ccccc2s1`, the manual score is 1 (active).

As for `CC1CCN(C(C(=O)Nc2ccc3c(c2)OCO3)c2ccccc2)CC1` (stereo unspecified), the manual score was 0 (inactive).

For the molecule `CC(/C=N/n1c(-c2ccco2)n[nH]c1=S)=C\c1ccccc1`, the manual score was 1 (active).

As for `CC(C)Sc1nc2c(c(=O)[nH]1)C(c1cccs1)C1=C(CC(C)(C)CC1=O)N2` (stereo unspecified), the manual score is -1 (active).

As for `Cc1cccc(N2C(N)=NC(N)=NC23CCCCC3)c1`, the manual score was 0 (inactive).

For the molecule `CCOC(=O)c1oc2nc(C(C)C)c3c(c2c1N)CC(C)(C)OC3`, the manual score was 0 (inactive).

In the case of `CC1CC2=C(CC1/C=N/NC(N)=S)C(C)(C)CCC2` (stereo unspecified), the manual score was 0 (inactive).

For `CN1C=CC2=C(C#N)C(N)C(C#N)(C#N)C(c3ccccc3)C2C1` (stereo unspecified), the manual score was 3 (inactive).

For `C/C(CC(=O)NCC(C)C)=N\NC(=O)COc1cc(C)c(Br)cc1Br`, the manual score is 0 (inactive).

As to `CC1CN(S(=O)(=O)c2ccc(C(=O)Nc3nnc(-c4ccc5c(c4)CCCC5)o3)cc2)CC(C)O1` (stereo unspecified), the manual score was 1 (active).

Take `CCN(CC)C(=O)CSc1ncnc2sc(-c3ccccc3)cc12`: the manual score is 0.5 (inactive).

In the case of `Cc1ccc2nsnc2c1S(=O)(=O)Nc1cccc2nsnc12`, the manual score was 1 (active).

Take `CC(C)Oc1cccc(C(=O)NC(=S)Nc2ccccc2)c1`: the manual score was 1 (active).

Turning to `O=C(CCCCn1c(=O)c2ccccc2n(CC(=O)NC2CCCC2)c1=O)NCc1ccco1`, the manual score was 0 (inactive).

`CC12CC3(C)CC(C)(C1)CC(C(=O)NC(=S)N1CCOCC1)(C2)C3`: the manual score is 1 (active).

In the case of `C=CCNc1nc(N2CCCC2)nc2ccccc12`, the manual score was 0 (inactive).

On to `CN1/C(=C\C=C2/C(=O)Oc3ccccc3C2=O)C(C)(C)c2ccccc21`, for which the manual score was 3 (inactive).

On to `CCN1CCCC1CNC(=O)C1CCN(Cc2nc(-c3cccc(Br)c3)oc2C)CC1` (stereo unspecified), for which the manual score is 0 (inactive).

For the molecule `CCn1c(SCC(=O)Nc2oc(-c3ccccc3)c(-c3ccccc3)c2C#N)nnc1-c1ccco1`, the manual score is 0 (inactive).

In the case of `CCNc1ccc2noc3c2c1C(=O)c1ccccc1-3`, the manual score was 0 (inactive).

On to `CCCCCCN1C2=NCCN2c2ccccc21`, for which the manual score was 0 (inactive).

Regarding `CC1CN(C(=O)C2CCCCC2)C(C)CN1C(=O)C1CCCCC1` (stereo unspecified), the manual score is 0 (inactive).

Regarding `C=C(C)C1CC=C(C)/C(=N/NC(=S)Nc2ccccc2)C1` (stereo unspecified), the manual score was 0 (inactive).

Regarding `CCC(/C=N/NC(=O)C1COc2ccccc2O1)CC` (stereo unspecified), the manual score is 0 (inactive).

For `CC(C)(C)C1CCC2(CC1)Nc1cccc3cccc(c13)N2`, the manual score is 0 (inactive).

With `CCCc1cc(-c2n[nH]c(=S)n2C(C)c2ccccc2)cs1` (stereo unspecified), the manual score was 0 (inactive).

Turning to `CC(=O)CN1Cc2ccccc2/C1=N\C(=O)Nc1ccccc1`, the manual score was 0 (inactive).

As to `Cc1ccc(NC(=O)COc2cccnc2[N+](=O)[O-])cc1S(=O)(=O)N1CCCCC1`, the manual score was 0 (inactive).

As to `COc1ccc(OCCCN2CCCCCC2)cc1`, the manual score was 0 (inactive).

For `CCC(C)NC(=O)CN1C(=O)CC(C)(C)S(=O)(=O)c2ccccc21` (stereo unspecified), the manual score is 0 (inactive).

For the molecule `O=C(NNC(=S)Nc1cccc2ccccc12)c1cccc(Br)c1`, the manual score is 1 (active).

Consider `CC12CC3CC(C)(C1)CC(C(=O)NC(=S)N1CCOCC1)(C3)C2`, for which the manual score was 1 (active).

Take `CC1CCN(c2c([N+](=O)[O-])c(=O)oc3ccccc23)CC1`: the manual score was 0 (inactive).

As for `COCCNC(=O)CN1C(=O)CSc2ncccc21`, the manual score was 0 (inactive).

Regarding `Cc1noc(C)c1CSc1nc2ccccc2c(=O)n1-c1ccc(F)cc1F`, the manual score was 0 (inactive).

As to `CCOc1cc(/C=N/NC(=O)CNc2cccc(C)c2)ccc1OC(=O)c1ccccc1`, the manual score was 0 (inactive).

Regarding `Cc1ccc2cccc(NC(=S)NC(=O)c3ccn(C)n3)c2n1`, the manual score was 0 (inactive).

`CC(C)CCNC(=O)C(C)N(C(=O)Cn1nnc(-c2ccc(F)cc2)n1)C1CCCC1` (stereo unspecified): the manual score is 0 (inactive).

As to `Cc1ccc(C(=O)NNC(=S)NC(=O)COc2ccccc2)cc1`, the manual score was 1 (active).

In the case of `N=c1oc2ccc3ccccc3c2cc1-c1nc(-c2ccccc2)cs1`, the manual score is 3 (inactive).

`O=C(NC(=S)Nc1ccccc1N1CCOCC1)c1ccco1`: the manual score was 1 (active).

As to `Cc1cccc(-c2nc(CN3CCCC(C(=O)NC4CCCCC4)C3)c(C)o2)c1` (stereo unspecified), the manual score is 0 (inactive).

As for `O=C(Nc1nc(-c2ccccc2)c(-c2ccccc2)o1)c1ccc(F)cc1`, the manual score was 1 (active).
